Data on 13 compounds can be found in PubChem BioAssay (Tox21).

“And” between values parts separate entries of the source, which are not always exact repeats. Identical values can stand only once. Results filed as inconclusive are left out. Where a structure was tested more than once in an assay, its records may differ in their call. The source made the active and inactive calls. Unless noted, calls come from the whole dose curve; as a rule, active = well fitted curve in the direction sought with a large enough effect in the repeat runs; inconclusive = weak or mixed curves; inactive = no such curve, though single readings can be large; an effect the other way counts as inactive or inconclusive.

Assay [1] in a line: qHTS assay to test for compound auto fluorescence at 460 nm (blue) in HEK293 cell free culture (AID 720681). An outline of the steps:
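Test compounds were pinned into cell-free culture medium (DMEM with 10% FBS) and fluorescence was read directly at Ex/Em 405/460 nm. Signals were expressed as fluorescence equivalents of triamterene, with DMSO vehicle as control.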

The nature of assay [2]: qHTS assay to test for compound auto fluorescence at 535 nm (green) in HEK293 cell free culture (AID 720682). In outline: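 Green-channel intensity (Ex/Em 485/535 nm) was recorded from compound-treated wells containing only DMEM with 10% FBS. Fluorescein provided the equivalency standard.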
In general terms: Quantitative high-throughput screening tests each substance at several concentrations.

The nature of assay [3]: qHTS assay to test for compound auto fluorescence at 590 nm (red) in HepG2 cell free culture (AID 720684). An outline of the steps:
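Red fluorescence (540 nm excitation, 590 nm emission) was measured after compound transfer into cell-free MEM supplemented with 10% FBS. Values are equivalencies against Rose Bengal sodium.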

Assay [4] is described as follows: qHTS assay to test for compound auto fluorescence at 460 nm (blue) in HepG2 cell free culture (AID 720685). In outline: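 Compound (23 nL) or DMSO pinned into cell-free MEM with 10% FBS; blue fluorescence read at 405/460 nm excitation/emission, expressed as auto-fluorescence equivalency to triamterene.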
Assay [5] can be described thus: qHTS assay to test for compound auto fluorescence at 535 nm (green) in HepG2 cell free culture (AID 720686).
Assay [6] in a line: qHTS assay to test for compound auto fluorescence at 460 nm (blue) in HepG2 cells (AID 720687). In outline: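 Cells (2,000/well in MEM with 10% FBS) attached overnight at 37 C, then were exposed to compound or DMSO for 1 hr at 37 C, 5% CO2. Fluorescence read at Ex/Em 405/460 nm, expressed as triamterene-equivalent signal.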
Assay [7] has as its target Glucocorticoid receptor (Homo sapiens) (UniProt P04150). As to the kind of experiment: qHTS assay to identify small molecule agonists of the glucocorticoid receptor (GR) signaling pathway (AID 720691; active = well fitted activation curve with a large enough effect in the signal ratio in the repeat runs, not every such curve was filed as active; the % refers to the signal ratio). An outline of the steps: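 GR-bla HeLa cells (beta-lactamase reporter under glucocorticoid response element) were plated 4 h at 37 C/5% CO2, given compounds in DMSO, and incubated 18 h at 37 C. LiveBLAzer B/G FRET substrate was added for 2 h at room temperature, then fluorescence intensity read.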

Assay [8] shares this target. As to the kind of experiment: qHTS assay to identify small molecule antagonists of the glucocorticoid receptor (GR) signaling pathway (AID 720692; active = well fitted inhibition curve with a large enough effect in the signal ratio in the repeat runs, not every such curve was filed as active; the % refers to the signal ratio). In outline: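 GR-bla HeLa cells (beta-lactamase reporter under glucocorticoid response element) were pre-plated 4 h at 37 C, treated with compounds plus 5 nM dexamethasone (final) for 18 h, then read by LiveBLAzer B/G FRET fluorescence after 2 h.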

Assay [9] can be described thus: qHTS assay to identify small molecule antagonists of the glucocorticoid receptor (GR) signaling pathway - cell viability counter screen (AID 720693). Note: nearly all actives have a fitted effect of over 55% in size.
The nature of assay [10]: qHTS assay for identifying genotoxic compounds that show differential cytotoxicity against isogenic chicken DT40 cell lines with known DNA damage response pathways - wild type cell line (AID 743012). Note: nearly all actives have a fitted effect of over 60% in size. Note: potency is the fitted concentration of half-maximal effect. An outline of the steps:
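Parental DNA repair-proficient DT40 cells, 300 per well, were pre-incubated ~0.5 h at 37 C/5% CO2, pin-dosed with compounds in DMSO, then incubated 40 h. Viability was read as CellTiter-Glo luminescence after 30 min at room temperature.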

A short description of assay [11]: qHTS assay for identifying genotoxic compounds that show differential cytotoxicity against isogenic chicken DT40 cell lines with known DNA damage response pathways - Rev3 mutant cell line (AID 743014). Note: nearly all actives have a fitted effect of over 55% in size. Note: potency is the fitted concentration of half-maximal effect.
Assay [12] in a line: qHTS assay for identifying genotoxic compounds that show differential cytotoxicity against isogenic chicken DT40 cell lines with known DNA damage response pathways - Rad54/Ku70 mutant cell line (AID 743015). Note: nearly all actives have a fitted effect of over 60% in size. Note: potency is the fitted concentration of half-maximal effect.
Assay [13] is described as follows: qHTS assay to identify small molecule antagonists of the androgen receptor (AR) signaling pathway - cell viability counter screen (AID 743033; note: nearly all actives have a fitted effect of over 45% in size; note: potency is the fitted concentration of half-maximal effect).
The nature of assay [14]: qHTS assay to identify small molecule antagonists of the thyroid receptor (TR) signaling pathway - cell viability counter screen (AID 743064). Note: nearly all actives have a fitted effect of over 50% in size. An outline of the steps: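 In rat pituitary GH3.TRE-Luc reporter cells co-exposed to compound and 1 nM T3 for 23.5 h, cytotoxicity was assessed with CellTiter-Fluor in the same wells, read by fluorescence.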
Assay [15] is described as follows: qHTS assay to test for compound auto fluorescence at 590 nm (red) in HEK293 cell free culture (AID 720683). In outline: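 Tox21 10K library compounds were pinned into cell-free DMEM with 10% FBS and fluorescence was read at excitation 540 nm. Activity is expressed as Rose Bengal sodium equivalency.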
Assay [16] is described as follows: qHTS assay to identify small molecule antagonists of the androgen receptor (AR) signaling pathway using the MDA cell line - cell viability counter screen (AID 743041; note: nearly all actives have a fitted effect of over 45% in size). An outline of the steps:
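MDA-kb2 AR-luc human breast carcinoma cells (MMTV-luciferase, AR/GR responsive) were treated with compounds plus R1881 agonist for 16 h at 37 °C. Viability was read as CellTiter-Fluor fluorescence in the same wells as the reporter assay.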

Chain of Glucocorticoid receptor (Homo sapiens) (P04150 whole entry, looked up): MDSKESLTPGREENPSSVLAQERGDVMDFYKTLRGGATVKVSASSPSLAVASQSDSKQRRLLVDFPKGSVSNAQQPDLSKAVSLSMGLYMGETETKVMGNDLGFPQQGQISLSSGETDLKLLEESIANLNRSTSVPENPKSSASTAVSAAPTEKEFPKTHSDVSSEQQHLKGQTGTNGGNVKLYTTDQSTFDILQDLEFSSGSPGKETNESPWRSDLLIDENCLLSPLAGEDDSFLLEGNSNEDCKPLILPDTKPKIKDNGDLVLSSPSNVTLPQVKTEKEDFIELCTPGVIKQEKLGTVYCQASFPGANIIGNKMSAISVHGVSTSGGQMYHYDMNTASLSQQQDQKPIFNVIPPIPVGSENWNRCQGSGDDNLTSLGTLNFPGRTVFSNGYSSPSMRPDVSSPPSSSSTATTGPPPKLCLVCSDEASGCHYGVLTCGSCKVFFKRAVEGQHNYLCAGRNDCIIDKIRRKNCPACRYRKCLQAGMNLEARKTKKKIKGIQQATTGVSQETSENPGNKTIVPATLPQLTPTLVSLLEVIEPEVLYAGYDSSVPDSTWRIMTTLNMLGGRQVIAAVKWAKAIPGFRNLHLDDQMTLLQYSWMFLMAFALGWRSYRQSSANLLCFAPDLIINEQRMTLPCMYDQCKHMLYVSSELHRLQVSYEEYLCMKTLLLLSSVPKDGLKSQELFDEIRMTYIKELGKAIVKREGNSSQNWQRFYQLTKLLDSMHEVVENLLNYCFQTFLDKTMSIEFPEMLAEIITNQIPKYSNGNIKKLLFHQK

As for `CC(=O)Nc1ccc2c(c1)Cc1cc(NC(C)=O)ccc1-2`, the Potency result in assay [1], in assay [2], in [3], in assay [4], in assay [5] and in assay [6] was “inactive” throughout. Besides, the Potency result in [7], in assay [8], in [9], in [10], in assay [11] and in [12] was “inactive” throughout. Moreover, the Potency result in assay [13] and in assay [14] was “inactive” throughout.
In the case of `CCOC(=O)C(C)Oc1ccc(Oc2cnc3cc(Cl)ccc3n2)cc1` (stereo unspecified), the Potency entry in assay [1], in assay [2], in assay [15], in assay [3], in assay [4] and in [5] was “inactive” each time. The Potency result in assay [6], in assay [7], in assay [9] and in [13] was “inactive” each time. Also, the Potency in [10] is 40.5 µM (active); in [11] it was “inactive and 40.5 µM (active)”; in [12], “inactive and 45.5 µM (active)”.
Take `CCO[Si](CCCNC(N)=O)(OCC)OCC`: the Potency entry in [1], in assay [2], in assay [15], in assay [3], in assay [4] and in [5] was “inactive” each time. The Potency entry in assay [6], in [7], in assay [8], in [9], in [10] and in assay [11] was “inactive” throughout. For the same compound, the Potency entry in [12], in assay [13], in [16] and in assay [14] was “inactive” each time.
On to `C=C[C@H]1CN2CC[C@H]1C[C@@H]2[C@@H](O)c1ccnc2ccc(OC)cc12`, for which the Potency entry in assay [1], in assay [2], in [15], in assay [3], in assay [4] and in assay [5] was “inactive” each time. The Potency result in assay [6] and in [9] was “inactive” each time. Further, the Potency was 29.8 µM (active) in assay [10]; 47.8 µM (active) in assay [11]; 29.8 µM (active) and 60.1 µM (active) in assay [12].
Regarding `Cc1ccc(N)c([N+](=O)[O-])c1`, the Potency entry in [1], in assay [2], in assay [3], in assay [4], in assay [5] and in assay [6] was “inactive” throughout. Further, the Potency result in assay [7], in [8], in assay [9], in assay [10], in assay [11] and in assay [12] was “inactive” each time. In [14], the Potency entry was “inactive”.
In the case of `CN(C)/N=N/c1nc[nH]c1C(N)=O`, the Potency entry in [1], in assay [2], in assay [3], in assay [4], in assay [5] and in assay [6] was “inactive” in each case. The Potency result in assay [7], in assay [8], in [9], in [10], in assay [11] and in assay [13] was “inactive” in each case. For the same compound, the Potency result in assay [16] and in assay [14] was “inactive” each time.
Turning to `O=S1(=O)CCCO1`, the Potency entry in [1], in assay [2], in assay [3], in [4], in assay [5] and in assay [6] was “inactive” each time. The Potency entry in assay [7], in [8], in assay [9], in assay [10], in [11] and in assay [12] was “inactive” in each case. Also, the Potency entry in assay [14] was “inactive”.
In the case of `CC/C(=C(/CC)c1ccc(O)cc1)c1ccc(O)cc1`, the Potency entry in assay [1], in assay [2], in assay [15], in [3], in [4] and in [5] was “inactive” throughout. In assay [6], the Potency entry is “inactive”. Besides, the Potency in [10] was 26.6 µM (active) and 30.4 µM (active) and 17.2 µM (active); in [11], 29.8 µM (active) and 27.3 µM (active); in [13], “inactive and 48.6 µM (active)”.
Regarding `Nc1ccc(O)c(N)c1`, the Potency entry in assay [1], in [2], in [15], in assay [3], in assay [4] and in assay [5] was “inactive” in each case. The Potency entry in assay [6], in assay [7] and in [9] was “inactive” throughout. Also, the Potency in assay [10] is 24.3 µM (active); in [11] it was “inactive and 27.3 µM (active)”; in assay [12], 27.3 µM (active).
On to `OC[C@H]1O[C@@H]2O[C@H]3[C@H](O)[C@@H](O)[C@@H](O[C@H]4[C@H](O)[C@@H](O)[C@@H](O[C@H]5[C@H](O)[C@@H](O)[C@@H](O[C@H]6[C@H](O)[C@@H](O)[C@@H](O[C@H]7[C@H](O)[C@@H](O)[C@@H](O[C@H]1[C@H](O)[C@H]2O)O[C@@H]7CO)O[C@@H]6CO)O[C@@H]5CO)O[C@@H]4CO)O[C@@H]3CO`, for which the Potency entry in [1], in assay [2], in assay [15], in assay [3], in [4] and in assay [5] was “inactive” in each case. Besides, the Potency entry in assay [6], in [7], in assay [8], in [10], in assay [11] and in [13] was “inactive” each time. The Potency entry in [16] and in assay [14] was “inactive” in each case.
In the case of `Cc1cccc(Nc2ccccc2C(=O)O)c1C`, the Potency result in assay [1], in [2], in assay [3], in assay [4], in [5] and in assay [6] was “inactive” in each case. Further, the Potency entry in assay [7], in assay [8], in assay [10], in assay [11], in [13] and in [16] was “inactive” in each case. The Potency entry in assay [12] was “inactive and 61.1 µM (active)”.
On to `C=CCNCC=C`, for which the Potency entry in [1], in assay [2], in assay [15], in [3], in assay [4] and in [5] was “inactive” in each case. Further, the Potency entry in [6], in [7], in assay [8], in assay [9], in [10] and in assay [11] was “inactive” throughout. Also, the Potency entry in [13], in assay [16] and in [14] was “inactive” in each case.
Regarding `CC/C=C\C/C=C\C/C=C\CCCCCCCC(=O)O`, the Potency entry in assay [1], in assay [2], in [3], in assay [4], in assay [5] and in [6] was “inactive” in each case. The Potency result in assay [9], in [10], in assay [13], in assay [16] and in assay [14] was “inactive” throughout. The Potency entry was “inactive and 48.6 µM (active)” in assay [11]; “inactive and 60.6 µM (active)” in assay [12].
